# FLuc inh: blocks purified firefly luciferase enzyme activity; P08659; purified P. pyralis luciferase, luminescence, biochemical; Potency, µM (top dose mostly 115 µM), actives largely listed as inhibitors; actives 2.5% (n = 76,000); further: nearly all actives have a fitted effect of over 65% in size
#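 FLuc 10nM, D-luciferin 10uM, ATP 10uM, Mg acetate 10mM, Tris acetate pH 7.5, Tween/BSA; cpd qHTS; enzyme added last; CCD luminescence.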
# HEK cytotox: kills HEK 293 cells | HEK 293 viability, ATP luminescence (CellTiter-Glo), 48-72 h | Potency, µM (top dose mostly 115 µM), without a hit: at the top dose activity change, negative = cytotoxicity, most hits filed as inhibitors | actives 6.6% (n = 94,000) | AID 1345083; further: nearly all actives have a fitted effect of over 60% in size
#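 HEK 293 seeded at 250 cells/well receive compound via pintool. After 48 or 72 hr at 37 degree Celsius, 5% CO2 and 95% humidity, CellTiter-Glo is dispensed and luminescence read following 10 min at room temperature.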
# NPR1 antag: blocks ANP-stimulated signaling of human Npr1 receptor. AID 1347048. actives 1.6% (n = 76,000). HEK293 hNpr1 GloSensor cGMP, ANP-stimulated luminescence. P16066. Potency, µM (doses to about 46.3 µM), inactives show at the top dose activity change, negative = inhibition, most hits filed as inhibitors; calls by dose curve; further: nearly all actives have a fitted effect of over 60% in size
# Target sequence (P16066 whole entry, looked up): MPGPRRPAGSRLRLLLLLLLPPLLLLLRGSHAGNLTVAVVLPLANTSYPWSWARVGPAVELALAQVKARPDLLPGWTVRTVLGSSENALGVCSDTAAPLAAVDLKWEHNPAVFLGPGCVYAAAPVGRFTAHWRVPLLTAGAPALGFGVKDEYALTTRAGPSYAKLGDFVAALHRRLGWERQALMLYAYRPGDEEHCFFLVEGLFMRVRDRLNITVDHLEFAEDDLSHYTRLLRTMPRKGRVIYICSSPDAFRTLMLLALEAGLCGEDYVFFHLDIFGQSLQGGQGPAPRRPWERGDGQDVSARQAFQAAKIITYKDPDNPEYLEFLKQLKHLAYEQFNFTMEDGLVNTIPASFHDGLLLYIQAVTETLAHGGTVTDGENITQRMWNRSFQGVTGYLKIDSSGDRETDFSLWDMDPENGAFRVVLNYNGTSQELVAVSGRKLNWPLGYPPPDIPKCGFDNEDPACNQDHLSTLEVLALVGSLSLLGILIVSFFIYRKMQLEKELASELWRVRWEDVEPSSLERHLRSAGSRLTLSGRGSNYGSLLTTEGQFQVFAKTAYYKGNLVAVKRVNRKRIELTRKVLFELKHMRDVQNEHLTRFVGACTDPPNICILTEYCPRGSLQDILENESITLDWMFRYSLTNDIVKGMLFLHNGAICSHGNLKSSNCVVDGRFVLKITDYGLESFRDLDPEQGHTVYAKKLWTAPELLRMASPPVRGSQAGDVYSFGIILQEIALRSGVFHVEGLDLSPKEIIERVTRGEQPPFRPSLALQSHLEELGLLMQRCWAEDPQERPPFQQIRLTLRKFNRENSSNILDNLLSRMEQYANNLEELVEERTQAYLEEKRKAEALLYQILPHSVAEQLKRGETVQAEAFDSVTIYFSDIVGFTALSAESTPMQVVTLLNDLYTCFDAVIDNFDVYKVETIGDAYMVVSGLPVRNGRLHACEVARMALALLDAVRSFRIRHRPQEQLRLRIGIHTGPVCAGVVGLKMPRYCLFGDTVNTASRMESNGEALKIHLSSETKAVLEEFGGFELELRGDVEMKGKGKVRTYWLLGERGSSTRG
#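 HEK293 cells stably expressing human Npr1 and cGMP GloSensor pGS-40F, loaded 2 h with 2% GloSensor reagent, given compound 30 min at room temperature. Luminescence read before and 20 min after 0.1 nM hNppA.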
# NIH3T3 tox: cytotoxic compounds in NIH 3T3 cells; NIH 3T3 viability, CellTiter-Glo ATP luminescence, 48-72 h; Potency, µM (series often up to 96.7 µM), for the others: at the highest dose activity change, negative = cytotoxicity, most hits filed as inhibitors; actives 4.3% (n = 94,000); further: nearly all actives have a fitted effect of over 55% in size
#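 Cells were seeded at 400 per well, treated with pin-transferred compound, and kept 48 or 72 hr at 37 °C before CellTiter-Glo addition and luminescence imaging of cellular ATP.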
# * marks the source's active call; other numbers are inactive results; i = inactive; ? = inconclusive; / = not tested or not shown; [ ] = remark or other dose. A selection: hits, their analogues and other compounds. The true share with any hit is near 11%. Unless noted, the call rests on the fitted dose curve; in most records, active means well fitted curve in the direction sought with a large enough effect; inconclusive means small, poorly fitted or top-dose-only effect, or another doubt; inactive means no such curve, though single readings can be large; an effect the other way counts as inactive or inconclusive. On the % scale 0 is the no-effect control and ±100 the full control effect; potency means the concentration at half of the fitted maximal effect.
SMILES,FLuc inh,HEK cytotox,NPR1 antag,NIH3T3 tox
COCC1CN(C2CCC2)CC12CCN(C(=O)Cc1ccccc1F)CC2 (stereo not drawn),i,50µM*,-15%,?
O=C(CN1CCCCCCC1)N1CCn2nc(Cc3ccccc3)cc2C1,i,-29%,-13%,?
O=C1Nc2ccc(-c3cccc(C(F)(F)F)c3)cc2C(=O)N2CCN(C(=O)c3ccccc3)C[C@H]12,?,20µM*,?,?
CCc1noc(-c2cn(C3CCN(C(=O)COc4cccc(C)c4)CC3)nn2)n1,i,-8%,1%,?
COc1cncc(Nc2ncc(-c3ccccc3OC)c3c2OCC3)c1,i,?,-4%[70.6 µM],71µM*
O=C(NC1CC1)C1CCCN(Cc2cccc(-c3cccs3)c2)C1 (stereo not drawn),/,40µM*,/,?
COC[C@H]1CCCN1[C@@H]1[C@H](O)[C@H](CO)O[C@@H]1CN(Cc1cccc(Cl)c1)Cc1cccc(Cl)c1,i,?,4%,?
O=C1c2cnc(-c3ccc(Oc4ccccc4)cc3)nc2OCCN1CC1CC1,?,?,7.1µM*,28µM*
COCCn1cnnc1CN(C)c1cc(C2CC(O)C2)ncn1 (stereo not drawn),i,-13%,4%,3%
CCOCC(=O)Nc1nn(-c2ccc(F)cc2)c2cccc(N3CCOC3=O)c12,35µM*,?,-8%,-11%
Cn1cc(-c2cc(=O)c3ccnc(NCc4ccc5c(c4)OCO5)c3o2)cn1,?,?,0%[70.6 µM],25µM*
Cc1ccc(-c2cn3c(n2)CO[C@@H](CNC(C)C)C3)cc1,40µM*,?,2%[70.6 µM],?
COc1ccc(CN[C@@H]2C=C[C@@H](c3c(C)nn(-c4ccc(OC)cc4)c3C)C2)cc1,?,50µM*,-30%[70.6 µM],32µM*
CCN1c2cc(C(=O)Nc3cc(F)cc(F)c3)ccc2C(=O)N2CCCCC21 (stereo not drawn),i,35µM*,-12%,28µM*
O=C(NCc1cccc(F)c1)C1CN(C2CCCC2)C(=O)N1 (stereo not drawn),/,1%[172 µM],/,-18%[138 µM]
C[C@H]1CN(C(=O)C2CCCC2)C[C@@H]1c1nc(-c2ccccc2)no1,?,?,-26%,32µM*
COc1ccc(NC(=O)C2(C)CCCc3cnc(Nc4cccnc4)nc32)cc1 (stereo not drawn),i,-20%[172 µM],3%[70.6 µM],35µM*
O=C(c1ccc(F)cc1)N1CCN(C(=O)c2nc3cccnc3n(C3CC3)c2=O)CC1,/,-8%,/,-28%
Cc1ccc(S(=O)(=O)N2CCC(Oc3ncccc3C(=O)N(C)C)C2)cc1Cl (stereo not drawn),i,-17%,-1%,?
COc1ccc(NC(=O)C2CCN(C(=O)c3ncn4c3COC(c3ccc(OC)cc3)C4)CC2)cc1 (stereo not drawn),i,-14%,-8%,-21%
COCC1CN(C(=O)COc2ccc(Cl)cc2C)CC12CCNCC2 (stereo not drawn),i,?,3%,?
CN1CCN(Cc2ccc(-c3cnc4c(OCc5ccccc5)nccn34)cc2)CC1,32µM*,?,?,?
COc1ccc([S+](=O)([O-])N2CCC3(CC2)OCCN(CCc2ccccc2)C3=O)cc1,i,?,-25%,?
CCN1c2cc(C(=O)Nc3ccc(OC)c(Cl)c3)ccc2C(=O)N2CCCCCC21 (stereo not drawn),i,11µM*,-22%,?
Cc1ccccc1S(=O)(=O)N1CCCC(CCC(=O)NCc2ccc(F)cc2)C1 (stereo not drawn),i,?,-1%,-8%
SMILES,FLuc inh,HEK cytotox,NPR1 antag,NIH3T3 tox
Nc1ncccc1CN1CC(COc2ccccc2)C2(C1)CN(c1ccccc1)C2 (stereo not drawn),i,35µM*,-30%[70.6 µM],40µM*
COc1ccc(C(=O)N2CC(N(C)c3ccccc3C)C2)cc1,i,?,5%[70.6 µM],?
CCCCn1c(=O)c(C(=O)NCc2cccs2)nc2cccnc21,/,-28%,/,-26%
CCCn1cnc2c1CN(S(=O)(=O)c1cccc3c(N(C)C)cccc13)[C@H](C(=O)OC)C2,i,?,4%,?
COc1cc(NC(=O)c2ccc3c(c2)N(C)C2CCCCCN2C3=O)cc(OC)c1 (stereo not drawn),?,?,-13%,?
Cc1ccc(NC(=O)N2CCc3c(c4ccccc4n3C)C2)cc1,?,?,-1%,?
O=S1(=O)NC2(CCCN(Cc3ccc(Cl)cc3)C2)COc2ccccc21 (stereo not drawn),/,?,/,45µM*
COCCN1CCOc2nc(-c3ccc(Oc4ccccc4)cc3)ncc2C1=O,22µM*,56µM*,22µM*,?
COCCNC(=O)C1(C)CN(Cc2ccccc2)Cc2ccc(NCC(C)C)nc21 (stereo not drawn),i,40µM*,-12%[70.6 µM],22µM*
O=C(O)c1cc2c(s1)CCN(C(=O)c1ccc(F)cc1)C2,i,-2%,1%,-9%
COCCNC(=O)CCc1c(C)nn(-c2ccc(F)cc2)c1Oc1ccc(F)cc1F,i,?,-6%,25µM*
Cc1nn(-c2ccccc2)c2c1C(C(C)C)N(C1CCCN(C(=O)c3ccc(F)cc3)C1)C2=O (stereo not drawn),/,28µM*,/,?
COCc1ccc2c(c1)c(OC(C)(C)C(=O)Nc1cccnc1)nn2Cc1ccccc1,i,?,0%[70.6 µM],?
COc1ccccc1-c1ccc2ncc(Nc3cccc(N[S+](C)(=O)[O-])c3)n2n1,i,63µM*,-20%[70.6 µM],?
O=C(CN1C(=O)C2(CCCCC2)C1c1ccccc1)NCCCN1CCCC1=O (stereo not drawn),/,0%,/,-13%
CCCc1nc(C(=O)NCc2ccc(-n3ccnc3C)cc2)cs1,i,20µM*,-27%,?
CNC(C)c1ccc(Oc2ccccc2)cc1 (stereo not drawn),/,100µM*,/,79µM*
CC(C)=CCC1(CO)CCCN(c2ncccc2C(=O)N2CCCC2)C1 (stereo not drawn),i,-2%,2%,-12%
COc1ccc(N2Cc3c(ncnc3N3CCN(Cc4ccccc4)CC3)N(C)CC2=O)cc1,i,-4%,9%,-27%
CN(Cc1cccnc1)c1nc2c(c(=O)[nH]1)CCN(Cc1cccc(Cl)c1F)CC2,i,25µM*,-12%,?
Cn1cc(-c2cnc3[nH]cc(CC(=O)Nc4ccccc4Cl)c3c2)cn1,i,-11%[172 µM],5%[70.6 µM],?
Cc1ccsc1C(=O)N1CCC(CCC(=O)N2CCC(Cc3ccccc3)CC2)CC1,i,45µM*,?,?
c1ccc(-c2ccc3ncc(Nc4ncccn4)n3n2)cc1,i,?,1%[70.6 µM],?
COc1ccc(-c2cc(CC3(NCc4ccccc4)COC3)no2)cc1,i,100µM*,5%[70.6 µM],?
O=S(=O)(NC[C@H]1Cn2ccnc2CO1)c1ccccc1,i,3%[172 µM],2%[70.6 µM],1%[174 µM]
